# Experimental data: PubChem BioAssay AID904 (National Center for Advancing Translational Sciences (NCATS), 2007)
# The campaign covered roughly 55,000 compounds. About 530 (0.96%) were called active. Not shown: some 7% with an inconclusive outcome. The sample as a whole holds a higher share of actives than the screen did. Values without a mark were called inactive. Calls come from the whole dose curve; as a rule, active = well fitted cell-killing curve with a large enough effect; inconclusive = small, poorly fitted or top-dose-only effect; inactive = no such curve, though single readings can be large or run the other way.
# Test: qHTS Screen for Compounds that Selectively Target Cancer Cells with p53 Mutations: Cytotoxicity of p53 Null Cells at the Nonpermissive Temperature; note: nearly all actives have a fitted effect of over 50% in size;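 for activity, negative = cell killing: 0% = DMSO only and -100% = full killing by 100 µM tamoxifen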
# Settings: H1299 p53-null (neo) cells, 39C, ATPlite viability, 24 h; series mostly up to 46.1 µM; activity, negative = cell killing: at the top concentration
# Description: NIH Chemical Genomics Center [NCGC] NIH Molecular Libraries Screening Centers Network [MLSCN] MLSCN Grant: 1 X01 MH079844-01 Assay Submitter (PI): Dr. SUN, YI, University of Michigan NCGC Assay Overview: Synthetic Lethal Screen for Compounds to Kill Cancer Cells with p53 Mutation. Tumor suppressor gene p53 serves as a major cellular barrier against tumorigenesis. […] The goal of this screening is to identify small molecule probes that selectively kill cancer cells with mutations in p53. This screening was carried out using two lines of H1299 lung cancer cells. The H1299-p53 A138V line express a temperature sensitive p53 mutant (p53ts) in which the mutant p53 protein (A138V) is in the mutant confirmation when grown at 39C (the nonpermissive temperature) and in the wild type conformation when grown at 32C (the permissive temperature). A H1299-neo line (p53 null) grown at both 39C and 32C were used as counter-screens to filter out false positive associated with temperature shifting. The small molecular compounds that selectively target mutant p53-containing cancer cells were selected as candidate probes for further study. A cytotoxicity assay based on the measurement of ATP contents in cells was used in this screen. Concentration-responses of all the compounds in the library collection were determined in qHTS using the cell lines and temperature conditions as above.
# NCGC Assay Protocol Summary: Both the H1299-p53A138V and H1299-neo cell lines were provided by Dr.Yi Sun, a PI at the University Michigan. The cells were maintained and cultured at 37C. The resuspended frozen cells were used to plate the cells in the 1536-well assay plates at a density of 600 cells per well in 5 ul medium. The assay plates with the cells were incubated at 37C for 16 to 30 hours before the experiments. The library compounds in DMSO solution were added to the cells in assay plates and incubated 24 hours at 39C (for mutant p53 conformation) or 32C (for normal p53 conformation as control). An ATP_lite assay kit (PerkinElmer) was used to determine the cell viability. Tomaxifen (100uM) was used as the positive control for cell killing. Data were normalized to the controls for basal activity (DMSO only) and 100% killing (100uM tamoxifen). AC50 values were determined from concentration-response data modeled with the standard Hill equation. P53 assay protocol: 1. Reagent; 5 uL H1299-p53A138V or H1299-neo cell cells/well 2. Time; overnight; 37C incubation 3. Compounds; 23 nL; 5.9 nM to 46 uM 4. Controls; 23 nL; Tamoxifen 100 uM 5. Time; 24 hr; 39C incubation 6. Reagent; 3 uL; ATP_Lite reagent 7. Time; 20 min; Room Temperature 8. Detection; Luminescence; Viewlux plate reader Keywords: p53, synthetic lethal, cancer, cell viability, cytotoxicity, H1299 cell line, luminescence, MLSMR, MLSCN, NIH Roadmap, qHTS, NCGC
# Potency is the fitted concentration of half-maximal effect.
SMILES,Potency,"activity, negative = cell killing"
CN(C)c1cccc(C(=O)Nc2nc3ccc(S(=O)(=O)NC(C)(C)C)cc3s2)c1,–,37.8%
COC(=O)COc1cc(C)cc2oc(=O)c3c(c12)CCCC3,–,9.68%
CCOc1ccc(C(NC(=O)c2cc(OC)c(OC)c(OC)c2)c2cc(Cl)c3cccnc3c2O)cc1 (stereo not given),3.55 µM (active),–
Cc1ccc(-n2c(/C=C/c3cccc(C(F)(F)F)c3)nc3ccccc3c2=O)cc1,–,-19.2%
O=C(Nc1ccc(Cl)cc1C(=O)c1ccccc1)c1cc(Cl)cc(Cl)c1,–,-5.04%
